In PubChem BioAssay AID1571 (National Center for Advancing Translational Sciences (NCATS), 2009):
“And” between values parts separate entries of the source, which are not always exact repeats. Equal values may be shown once. Inconclusive results are not listed. Entries that show only a call come without a potency. A number with no mark means an inactive call. The source made the active and inactive calls. Calls follow the shape of the dose curve; as a rule, active = well fitted curve in the direction sought with a large enough effect; inconclusive = small, poorly fitted or top-dose-only effect, or effect the other way; inactive = flat fitted curve, though single readings scatter.

Assay: Total Fluorescence Confirmation Counterscreen for Inhibitors of the Interaction of Thyroid Hormone Receptor and Steroid Receptor Coregulator 2, Fluorescein Fluoroprobe
Details: TRbeta/SRC2-fluorescein mix, total fluorescence interference; series mostly up to 92.2 µM
Source text: NIH Molecular Libraries Probe Production Network [MLPCN] NIH Chemical Genomics Center [NCGC] MLPCN Grant: DK058080 Assay Provider: R. Kip Guy, St. Jude Children's Research Hospital NCGC Assay Overview: Thyroid receptor (TR) regulates many homeostatic processes including basal metabolism, cardiovascular function, body weight, and lipid trafficking. TR modulators are potential therapeutics for obesity and hyperlipidemias but current thyroid analogs have undesirable side effects, particularly cardiac stimulation. To identify inhibitors that specifically prevent the interaction of TR with the steroid receptor coregulator 2 (SRC2), a fluorescence polarization assay was screened (Arnold et al., 2006). This assay detects interaction of the ligand-binding domain of human TRbeta with a fluorescein labeled SRC2 peptide, corresponding to a 20 amino acid region of the nuclear receptor interaction domain. Total fluorescence (555 nm excitation and 632 nm emission) was measured to identify potential fluorescent and light absorbing compounds. Such compounds may be artifacts that interfere with the fluorescence polarization assay. This assay is a confirmation assay for AID 1479. Arnold, L. A.; Estebanez-Perpina, E.; Togashi, M.; Shelat, A.; Ocasio, C. A.; McReynolds, A. C.; Nguyen, P.; Baxter, J. D.; Fletterick, R. J.; Webb, P.; Guy, R. K. A high-throughput screening method to identify small molecule inhibitors of thyroid hormone receptor coactivator binding. Sci STKE 2006, p 13.
NCGC Assay Protocol Summary: For screening, 5 uL/well 0.6 uM TRbeta and 20 nM SRC2 Fluorescein in protein buffer (20mM Tris hydrochloride, 100mM NaCl, 10% glycerol, 1mM EDTA, 0.01% NP-40, 1mM DTT, 1uM T3 and 5% DMSO) was dispensed into black solid 1536-well plates (Grenier) using a solenoid-based dispenser. Following transfer of 23 nL compound or DMSO vehicle by a pin tool, the plates were centrifuged 15 s at 1000 RPM and incubated 5 hr at ambient temperature. The plates were read by an Envision (Perkin Elmer) to detect fluorescence polarization of SRC2 Fluorescein (480 nm excitation and 535 nm emission). Data were normalized to unbound (all components except TRbeta) and bound SRC2 Fluorescein controls. Total fluorescence (TF) was calculated as follows: TF = S + 2P where S and P are fluorescence readings in the parallel and perpendicular channels, respectively. In this assay, we provide % activity data for each concentration as well as potencies for the active compounds.

SMILES	total fluorescence change, positive = fluorescent	Potency
C/C(=C\C(=O)c1ccccc1)Nc1ccc(O)cc1	10.3% [at 11.6 µM]	–
COC(=O)/C(=C/Nc1ccc(O)cc1)[N+](=O)[O-]	0.349% [at 5.76 µM]	–
Cc1cccc(Cn2c(C(=O)OC(C)C)cc3c2ccn3C)c1	8.18% [at 5.76 µM]	–
COc1ccc(C(=O)Oc2ccc(C(c3c(C)[nH][nH]c3=O)c3c(C)[nH][nH]c3=O)cc2OC)cc1	–	inactive
COc1ccc2ccc3c(c2c1)N=CC1(O3)N(C)c2ccccc2C1(C)C (stereo not given)	-5.71% [at 0.0112 µM]	–
COc1ccc(CN2C(=O)Cc3c2nc(N)c2c(N)nc(N4CCCCC4)c(C#N)c32)cc1	–	inactive
C=CCNC(=O)/C(C#N)=C\c1cc(Cl)c(OCC)c(OC)c1	–	inactive
CCCCOc1ccc(C(=O)CCN2CCOCC2)cc1	–	inactive
O=C(O)C1C2C=CC(O2)C1C(=O)Nc1ccc(S(=O)(=O)N2CCc3ccccc32)cc1 (stereo not given)	3.65% [at 11.6 µM]	–
Cc1ccccc1Nc1cc2ccccc2c(=O)[nH]1	–	25.1 µM [fluorescent] (active) and 44.7 µM [fluorescent] (active)
N#Cc1c(NC(=O)c2ccccc2Cl)n(Cc2ccccc2)c2nc3ccccc3nc12	–	inactive
COn1c2c(c3c4nonc4ccc31)CCCC2	–	inactive
C=CCNC(=O)/C(C#N)=C/c1c(C)nn(-c2ccc(Cl)cc2)c1Cl	–	inactive
CC1(C)C(N(O)C(=O)Nc2ccc(Cl)cc2)N(c2ccc(Cl)cc2)C(=O)N1CC(=O)NN (stereo not given)	17.6% [at 11.6 µM]	–
Nc1cc(-c2ccccc2)c[nH]c1=O	–	39.8 µM [fluorescent] (active)
O=C(NNc1cc(N2CCOCC2)nc(N2CCOCC2)n1)c1ccc([N+](=O)[O-])cc1	19.9% [at 11.6 µM]	–
Nc1cnccc1C(=O)O	–	inactive
CCc1ccc2c(c1)c1nc(C)sc1n2CC	–	inactive
Cc1nnc(SCC(=O)Nc2ccc(N(C)C)cc2)[nH]c1=O	–	inactive
Nc1cc(-c2ccncc2)c[nH]c1=O	–	inactive

SMILES	total fluorescence change, positive = fluorescent	Potency
Cc1cc2c(NC(=O)Nc3ccccc3)cccc2nn1	9.99% [at 0.0112 µM]	–
Nc1c(C(=O)NCc2ccco2)c2nc3ccccc3nc2n1CCc1ccccc1	–	inactive
O=C(/C=C/c1ccco1)NC(=S)Nc1cc(C(F)(F)F)ccc1N1CCOCC1	–	inactive
COc1cc(/C=C(\C#N)C(=O)NCC2CCCO2)ccc1OCCC(C)C (stereo not given)	–	inactive
CC1=NN(c2ccc(F)cc2)C(=O)C1C(c1cccc(O)c1)c1c(C)[nH]n(-c2ccc(F)cc2)c1=O (stereo not given)	–	inactive
CCCCCCN=CC1=C(O)CC(C)(C)CC1=O	-5.99% [at 0.0112 µM]	–
O=C1CNC(=S)N1c1nc(-c2ccccc2)cs1	7.24% [at 0.0112 µM]	–
Cc1c(C#N)c(O)n(CCO)c(=O)c1N=Nc1ccc2c(c1)COC2=O	–	inactive
CCC(NC(=O)Nc1ccc(O)cc1)(C(F)(F)F)C(F)(F)F	–	inactive
Cc1[nH][nH]c(=O)c1C(c1ccc(-c2ccccc2C(=O)O)o1)c1c(C)[nH][nH]c1=O	–	inactive
O=c1[nH]c(Nc2ccccc2)cc2ccccc12	–	35.5 µM [fluorescent] (active)
C=CCSc1nnc2n(-c3ccccc3OC)c(=O)c3c4c(sc3n12)CCC4	–	inactive
Cc1nc2c3cc(F)ccc3n(Cc3ccccc3F)c2s1	–	inactive
Cc1cccc(S(=O)(=O)c2cn(Cc3ccccc3)c3cc(N4CCC(C)CC4)c(F)cc3c2=O)c1	–	inactive
CCSc1ncc(Cl)c(C(=O)Nc2nc3ccc(OC)cc3s2)n1	–	inactive
CCOc1cc(N2CCOCC2)c(OCC)cc1NC(C)C(=O)N1CCN(CC)CC1 (stereo not given)	10.4% [at 11.6 µM]	–
O=c1cc(C23CC4CC(CC(C4)C2)C3)[nH][nH]1	–	inactive
COc1cc(NCCCC(C)N)c2ncccc2c1 (stereo not given)	-9.55% [at 11.6 µM]	–
COc1ccc(C(=O)/C=C/Nc2ccc(S(=O)(=O)Nc3ncccn3)cc2)cc1	8.87% [at 0.0112 µM]	–
CC1(C)CC(=O)C(N=Nc2cccc(S(=O)(=O)N3CCOCC3)c2)=C(O)C1	–	inactive
